Assay [1] is described as follows: small molecules captured by biotinylated probe aFSTL3 – biochemical, small-molecule microarray, fluorescence 635/667, stem cell growth factor project, primary screen (AID 1064).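 Note: measures binding of the biotinylated anti-FSTL3 antibody to printed compounds.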 Particulars: higher = more signal.
Assay [2] can be described thus: binders from COS7 lysate, DM2A8 probe, primary screen, torsin A project, cell lysate, small-molecule microarray, fluorescence 635/667 (AID 1065). Particulars: higher = more signal, COS7 lysate expressing mutant human TOR1A.
Assay [3] can be described thus: small molecules captured by biotinylated probe aFGF2 – biochemical, small-molecule microarray, fluorescence 635/667, stem cell growth factor project, primary screen (AID 1067).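 Note: measures binding of biotinylated aFGF2 protein to printed compounds on slides; z-score merges feature fluorescence and signal-to-noise across triplicate slides.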 The conditions noted are these: higher = more signal.
A short description of assay [4]: small molecules captured by biotinylated probe aFGF10 – biochemical, small-molecule microarray, fluorescence 635/667, stem cell growth factor project, primary screen (AID 1071).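 Note: score merges 667 nm spot intensity and signal to noise from triplicate slides.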 Particulars: higher = more signal.
For assay [5], the target named is Neurogenic locus notch homolog protein 2 (Homo sapiens) (UniProt Q04721). As to the kind of experiment: small molecules binding Notch2 protein – biochemical, small-molecule microarray, 635 nm fluorescence, stem cell growth factors, primary screen (AID 1073). Particulars: higher = more signal.
Assay [6] concerns the target Pro-neuregulin-1, membrane-bound isoform (Homo sapiens) (UniProt Q02297). The assay is described as follows: small molecules binding neuregulin-1 protein – biochemical, small-molecule microarray, fluorescence 635/667, psychiatric disease protein project, primary screen (AID 1075).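 Note: score combines 667 nm spot fluorescence with signal to noise.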 The conditions noted are these: NRG1 binding, 635 nm fluorescence, higher = more signal.
Assay [7] deals with Neuregulin-1 EGF-like domain. As to the kind of experiment: small molecules binding NRG1 EGF domain – biochemical, small-molecule microarray, 635 nm fluorescence, primary screen (AID 1081).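 Note: binding of the protein to compounds printed on small-molecule microarray slides.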 The conditions noted are these: higher = more signal.
Assay [8] can be described thus: FRG1 expression reporter modulators in myotubes – cell-based, C2C12 myotubes, firefly/Renilla luciferase, luminescence, FRG1 inhibition for FSHD, primary screen (AID 1084). Particulars: FRG1 promoter luciferase, higher = more signal, called active from +8 up or from −8 down.
Assay [9] in a line: small molecules captured by biotinylated probe aFST – biochemical, small-molecule microarray, fluorescence 635/667, stem cell growth factor project, primary screen (AID 1086).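 Note: score merges 667 nm fluorescence with signal-to-noise of each printed compound spot.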 Particulars: higher = more signal.
Assay [10] is described as follows: binders of probe aHhip on microarray, primary screen, stem cell growth factor project, biochemical, small-molecule microarray, fluorescence 635/667 (AID 1087).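 Note: score merges spot fluorescence at 667nm with spot signal to noise ratio.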 The conditions noted are these: higher = more signal.
Assay [11] concerns PRMT1 (protein arginine N-methyltransferase 1). As to the kind of experiment: small molecules binding arginine methyltransferase PRMT1 – biochemical, small-molecule microarray, 635 nm fluorescence, primary screen (AID 1088).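 Note: binding of Prmt1 protein to compounds spotted on small-molecule microarray slides.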 The conditions noted are these: higher = more signal.
The nature of assay [12]: growth effects on S. cerevisiae YJM789 – YJM789 clinical isolate, OD600, 24 h, basal, primary screen (AID 1089).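 Note: growth of clinical yeast isolate S. cerevisiae YJM 789 seeded 1000 cells per well; test concentration not given here.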 The conditions noted are these: higher = more signal, called active from +8 up or from −8 down.
The nature of assay [13]: S. pombe growth modifiers, basal conditions – strain 972, OD600, 24 h, no modulator, primary screen (AID 1090).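 Note: basal condition with compound alone and no growth modifier present; test concentration not given here.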 Particulars: S. pombe 972 growth, higher = more signal, called active from +8 up or from −8 down.
The nature of assay [14]: budding yeast growth modifiers under rapamycin – strain BY4716, OD600, 96 h, primary screen (AID 1091). Note: test concentration not given here. The conditions noted are these: S. cerevisiae BY4716 + rapamycin, higher = more signal, called active from +8 up or from −8 down.
Assay [15] has as its target Torsin-1A-interacting protein 2 (Homo sapiens) (UniProt Q8NFQ8). As to the kind of experiment: small molecules binding lysate-expressed LULL1 – cell lysate, human LULL1 lysate, 635/667 nm fluorescence, primary screen (AID 1092).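 Note: probe is lysate of COS7 cells overexpressing human LULL1; score merges per-feature 667 nm fluorescence with signal-to-noise.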 The conditions noted are these: small-molecule microarray, hLULL1 lysate binding, 635 nm fluorescence; higher = more signal.
The nature of assay [16]: optical density change of DRC41 E. coli – strain DRC41, OD650, 24 h, E. coli filamentation project, primary screen (AID 1093).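 Note: MC1000 strain lacking acrAB efflux and sulA so SOS filamentation is blocked; test concentration not given here.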 The conditions noted are these: E. coli DRC41 growth, higher = more signal, called active from +8 up or from −8 down.
The nature of assay [17]: probe aLefty2 binding to arrayed compounds – biochemical, biotinylated probe, 635/667 nm fluorescence, primary screen (AID 1094).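 Note: score merges spot fluorescence near 667 nm with spot signal-to-noise ratio.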 Particulars: small-molecule microarray, higher = more signal.
Assay [18] deals with Noggin (protein binding on small-molecule microarray). As to the kind of experiment: small molecules binding Noggin protein – biochemical, 635/667 nm fluorescence, primary screen (AID 1095).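 Note: score merges 667 nm feature fluorescence with signal to noise over triplicate slides.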 The conditions noted are these: 635 nm fluorescence, higher = more signal.
For assay [19], the target named is Neurogenic locus notch homolog protein 3 (Homo sapiens) (UniProt Q9UM47). As to the kind of experiment: small molecules binding NOTCH3 protein – biochemical, 635/667 nm fluorescence, primary screen (AID 1096). The conditions noted are these: small-molecule microarray, 635 nm fluorescence, higher = more signal.
The nature of assay [20]: probe aEGFR binding to arrayed compounds – biochemical, biotinylated probe, 635/667 nm fluorescence, primary screen (AID 1097).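 Note: probe is a biotinylated anti-EGFR antibody binding compounds printed on slides; score combines fluorescence near 667 nm and signal to noise of each spot.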 The conditions noted are these: small-molecule microarray, higher = more signal.

Active and inactive are the calls of the source.

Pro-neuregulin-1, membrane-bound isoform (Homo sapiens), sequence (Q02297 whole entry, looked up, the tested form may be a part, canonical isoform): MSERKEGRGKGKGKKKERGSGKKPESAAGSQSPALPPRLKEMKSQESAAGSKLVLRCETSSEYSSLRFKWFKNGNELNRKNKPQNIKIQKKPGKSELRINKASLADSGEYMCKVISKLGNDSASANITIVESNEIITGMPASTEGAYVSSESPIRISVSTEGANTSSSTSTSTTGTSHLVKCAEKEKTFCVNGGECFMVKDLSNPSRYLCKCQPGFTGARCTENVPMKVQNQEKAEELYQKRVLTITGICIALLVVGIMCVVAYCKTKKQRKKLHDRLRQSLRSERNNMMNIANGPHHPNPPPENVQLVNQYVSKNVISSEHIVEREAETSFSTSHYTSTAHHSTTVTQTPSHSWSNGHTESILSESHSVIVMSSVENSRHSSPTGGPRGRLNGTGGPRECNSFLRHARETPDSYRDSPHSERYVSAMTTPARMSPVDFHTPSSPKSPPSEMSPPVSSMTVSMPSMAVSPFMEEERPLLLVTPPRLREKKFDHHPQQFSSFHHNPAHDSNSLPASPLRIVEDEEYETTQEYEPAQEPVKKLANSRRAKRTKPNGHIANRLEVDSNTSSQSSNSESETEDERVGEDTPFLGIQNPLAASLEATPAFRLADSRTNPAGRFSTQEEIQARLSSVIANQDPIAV
Neurogenic locus notch homolog protein 3 (Homo sapiens), sequence (Q9UM47 whole entry, looked up): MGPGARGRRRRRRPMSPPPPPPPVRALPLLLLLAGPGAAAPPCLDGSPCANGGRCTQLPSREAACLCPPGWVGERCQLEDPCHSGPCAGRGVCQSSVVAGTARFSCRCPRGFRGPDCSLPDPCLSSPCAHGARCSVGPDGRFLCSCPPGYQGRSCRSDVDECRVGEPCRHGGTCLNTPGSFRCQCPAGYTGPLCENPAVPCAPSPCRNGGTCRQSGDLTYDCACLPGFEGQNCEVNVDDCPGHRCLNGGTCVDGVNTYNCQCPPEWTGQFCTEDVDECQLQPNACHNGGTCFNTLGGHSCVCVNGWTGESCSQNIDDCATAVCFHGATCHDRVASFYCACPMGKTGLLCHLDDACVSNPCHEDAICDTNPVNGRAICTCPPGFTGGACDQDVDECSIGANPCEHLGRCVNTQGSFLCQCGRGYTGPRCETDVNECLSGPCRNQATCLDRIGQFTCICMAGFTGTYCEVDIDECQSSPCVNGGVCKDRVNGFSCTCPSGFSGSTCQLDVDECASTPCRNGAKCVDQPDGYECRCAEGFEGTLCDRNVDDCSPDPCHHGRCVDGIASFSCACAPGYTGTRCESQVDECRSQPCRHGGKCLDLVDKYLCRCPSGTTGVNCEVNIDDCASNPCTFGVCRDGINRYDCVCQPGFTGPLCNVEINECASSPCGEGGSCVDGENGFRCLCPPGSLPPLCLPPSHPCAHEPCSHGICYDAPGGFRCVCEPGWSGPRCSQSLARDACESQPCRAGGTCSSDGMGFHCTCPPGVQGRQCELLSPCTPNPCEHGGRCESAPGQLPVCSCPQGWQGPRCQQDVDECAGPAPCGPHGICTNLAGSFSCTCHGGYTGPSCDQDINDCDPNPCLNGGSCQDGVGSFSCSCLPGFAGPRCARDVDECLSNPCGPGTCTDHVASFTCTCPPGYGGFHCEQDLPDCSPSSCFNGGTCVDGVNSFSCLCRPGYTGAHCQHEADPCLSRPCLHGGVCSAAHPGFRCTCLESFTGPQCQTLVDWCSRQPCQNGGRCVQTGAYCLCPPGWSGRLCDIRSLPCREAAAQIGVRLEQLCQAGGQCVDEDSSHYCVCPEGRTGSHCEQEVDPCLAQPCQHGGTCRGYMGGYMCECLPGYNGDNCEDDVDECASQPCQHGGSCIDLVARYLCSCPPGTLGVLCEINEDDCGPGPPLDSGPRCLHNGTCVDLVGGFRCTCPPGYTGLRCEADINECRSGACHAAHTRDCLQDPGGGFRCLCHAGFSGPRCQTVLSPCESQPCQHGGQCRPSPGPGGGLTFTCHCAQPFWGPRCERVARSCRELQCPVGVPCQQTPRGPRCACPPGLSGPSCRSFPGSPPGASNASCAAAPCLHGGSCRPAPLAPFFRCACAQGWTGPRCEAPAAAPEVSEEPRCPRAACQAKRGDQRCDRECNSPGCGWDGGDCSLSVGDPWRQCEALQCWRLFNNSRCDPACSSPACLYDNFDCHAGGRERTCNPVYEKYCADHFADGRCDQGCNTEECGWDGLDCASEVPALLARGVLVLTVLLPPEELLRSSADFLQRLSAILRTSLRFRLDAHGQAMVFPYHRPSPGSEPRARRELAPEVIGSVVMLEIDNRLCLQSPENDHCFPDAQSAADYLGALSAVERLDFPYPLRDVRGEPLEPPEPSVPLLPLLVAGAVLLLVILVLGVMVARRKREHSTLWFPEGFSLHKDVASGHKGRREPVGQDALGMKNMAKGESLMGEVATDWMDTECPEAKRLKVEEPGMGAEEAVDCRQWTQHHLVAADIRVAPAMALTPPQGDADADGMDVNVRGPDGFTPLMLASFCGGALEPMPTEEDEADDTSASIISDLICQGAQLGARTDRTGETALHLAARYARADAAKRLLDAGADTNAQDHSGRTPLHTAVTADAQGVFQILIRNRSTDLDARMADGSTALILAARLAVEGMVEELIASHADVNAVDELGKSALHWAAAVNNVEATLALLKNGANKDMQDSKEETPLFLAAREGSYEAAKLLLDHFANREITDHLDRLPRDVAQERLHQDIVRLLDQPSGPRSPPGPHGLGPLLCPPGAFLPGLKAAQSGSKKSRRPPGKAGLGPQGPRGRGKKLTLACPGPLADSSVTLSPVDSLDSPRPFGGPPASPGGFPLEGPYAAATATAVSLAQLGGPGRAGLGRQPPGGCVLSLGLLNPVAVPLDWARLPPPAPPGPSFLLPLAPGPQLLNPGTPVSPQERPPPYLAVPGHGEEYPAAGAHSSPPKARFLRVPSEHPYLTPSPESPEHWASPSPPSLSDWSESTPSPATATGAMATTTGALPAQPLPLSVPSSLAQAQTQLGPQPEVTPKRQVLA
Torsin-1A-interacting protein 2 (Homo sapiens), sequence (Q8NFQ8 whole entry, looked up): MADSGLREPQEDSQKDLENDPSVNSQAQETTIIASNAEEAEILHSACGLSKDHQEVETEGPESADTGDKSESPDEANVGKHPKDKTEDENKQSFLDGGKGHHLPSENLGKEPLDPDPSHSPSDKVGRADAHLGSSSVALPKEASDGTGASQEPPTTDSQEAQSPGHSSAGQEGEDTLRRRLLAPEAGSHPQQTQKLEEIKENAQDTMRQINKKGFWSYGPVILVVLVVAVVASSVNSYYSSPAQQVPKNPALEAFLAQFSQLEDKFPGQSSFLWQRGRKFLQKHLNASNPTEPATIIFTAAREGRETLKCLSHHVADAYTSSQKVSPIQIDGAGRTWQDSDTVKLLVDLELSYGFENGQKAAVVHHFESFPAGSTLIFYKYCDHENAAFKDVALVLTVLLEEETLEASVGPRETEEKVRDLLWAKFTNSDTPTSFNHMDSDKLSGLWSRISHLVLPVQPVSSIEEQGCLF

For the molecule `O=C1O[C@H](c2ccccc2)[C@H](c2ccccc2)N2[C@H]1[C@@H](C(=O)NC[C@H](O)c1ccccc1)[C@]1(C(=O)Nc3ccc(C#CCCO)cc31)[C@H]2c1ccc(OCCO)cc1`, the composite z-score turned out to be 0.141 in [1]; 0.628 in assay [2]; 0.0521 in [3]; 0.984 in assay [4]; 0.782 in assay [5]; 1.23 in assay [6]. Moreover, the composite z-score was 1.23 in assay [7]; 0.131 in [9]; -0.226 in [10]; 1.55 in assay [11]; 2.08 in assay [15]; -0.122 in assay [17]. Further, the composite z-score in [18] is 0.558; in assay [19] it was 0.818; in assay [20], -0.133. Also, the z-score in [8] was 1.59 (inactive); in [12] it was 2.73 (inactive); in [13], 1.62 (inactive); in assay [14] it was 4.7 (inactive); in [16], 0.301 (inactive).

As for `NC(=O)N1C(=O)C2C(C1=O)C1C=C(CCCO)C2C(c2cccs2)N1Cc1cccc(OC(F)(F)F)c1` (stereo not given), the composite z-score in [1] was -0.206; in assay [2], 0.118; in assay [3] it was -0.0715; in [4], 0.354; in assay [5] it was 0.009; in assay [6], 1.03. Besides, the composite z-score in assay [7] is 0.753; in assay [9], 0.0646; in [10] it was -0.0994; in assay [11] it was 1.2; in assay [15] it was 1.77; in [17] it was -0.123. Further, the composite z-score was 0.329 in assay [18], 0.511 in assay [19] and 0.0625 in assay [20]. In addition, the z-score in [8] is -1.02 (inactive); in assay [12], -0.367 (inactive); in assay [13], -1.7 (inactive); in assay [14] it was -0.967 (inactive); in assay [16] it was 0.56 (inactive).

On to `C[C@@H]1NC(=O)[C@@]23C(=O)N[C@@H](Cc4ccccc4)C2[C@H](C)[C@@]2(C)O[C@H]2C3/C=C/C/C=C\CNC(=O)[C@@H]2CCCN2C1=O` (stereo not given in full), for which the composite z-score in assay [1] is -0.301; in assay [2], 0.009; in [3], -0.158; in [4], 0.139; in assay [5], -0.355; in [6] it was -0.365. In addition, the composite z-score in assay [7] was 0.519; in assay [9], -0.276; in assay [10], -0.249; in [11] it was -0.422; in [15], -0.516; in assay [17], -0.132. For the same molecule, the composite z-score in [18] is -0.044; in assay [19] it was -0.526; in assay [20] it was -0.266. For the same molecule, the z-score in [8] is 0.251 (inactive); in assay [12], -0.498 (inactive); in assay [13], -0.409 (inactive); in [14], -0.524 (inactive); in assay [16], -0.874 (inactive).

Regarding `O=c1n(-c2ccccc2)c(=O)n2n1CC(COc1ccccc1)=C([C@H](O)CCc1ccccc1)[C@@H]2CO`, the composite z-score in [1] was -0.333; in assay [2] it was -0.0765; in assay [3], -0.141; in assay [4], 0.265; in assay [5], 0.094; in [6], -0.153. In addition, the composite z-score in assay [7] was 0.0463; in assay [9], 0.0915; in assay [10], -0.318; in assay [11], 0.17; in assay [15], -0.173; in assay [17] it was -0.153. Moreover, the composite z-score is 0.701 in assay [18], -0.196 in [19] and -0.08 in [20]. Moreover, the z-score in assay [8] is -2.53 (inactive); in assay [12], -1.33 (inactive); in assay [13], -1.79 (inactive); in [14] it was -0.868 (inactive); in [16], 2.68 (inactive).

Turning to `CCCCCCCCCCC(O)C1C=CC2C(=O)N(C)C(=O)C2N1NC(=O)OC(C)(C)C` (stereo not given), the composite z-score in assay [1] is -0.318; in assay [2] it was -0.127; in [3], -0.0272; in assay [4], -0.293; in assay [5] it was 0.228; in assay [6], 1.03. Further, the composite z-score was 0.465 in assay [7]; 0.0478 in assay [9]; -0.212 in assay [10]; 0.76 in [11]; 2.18 in [15]; -0.0725 in [17]. In addition, the composite z-score in [18] was -0.765; in assay [19] it was 0.0249; in assay [20], -0.128. Moreover, the z-score in assay [8] is -0.218 (inactive); in [12], 0.258 (inactive); in assay [13], -16.5 (active); in [14], -1.97 (inactive); in [16] it was -2.14 (inactive).
